Consider 40 compounds from PubChem BioAssay AID1650 (Southern Research Specialized Biocontainment Screening …, 2009).

Molecules are shown by their SMILES. Results with a measured potency or affinity are listed apart. Active and inactive are the calls of the source. How the calls were made is not given here.

A short description of this assay: host cell cytotoxicity of antiviral hits, dose response, cytotoxicity control for West Nile virus antiviral project, secondary assay (AID 1650). Conditions: Mammalian host cell viability, cytotoxicity counter-screen; series mostly up to 10 µM. (In general: A counterscreen serves to expose hits that act by an unwanted route or on another target.)
`Cc1coc(NC(=O)CSc2nc(-c3ccncc3)cc(C(F)(F)F)c2C#N)n1`: the compound was classed as inactive.

With `CCCN1CCN(CCCNC(=O)c2cc3c(s2)-c2ccccc2OC3)CC1`, the call was inactive.

On to `Cc1cccc(/C=C2/Sc3ccc(C(=O)NCCCN4CCOCC4)cc3NC2=O)c1`, for which the result was inactive.

On to `CN1CCN(NC(=O)c2cc(-c3ccc(Br)s3)nc3ccccc23)CC1`, for which the call was inactive.

With `COc1cc(CNC(C)(C)CO)ccc1OCC(=O)Nc1ccc(Br)cc1`, the compound was classed as inactive.

Regarding `Cc1ccc(C)c(N2CCN(CCCNC(=O)Cn3cccc3C(=O)c3ccccc3)CC2)c1`, the result was inactive.

As for `CN(Cc1ccccc1)c1nc(N)c([N+](=O)[O-])c(Nc2cccc(F)c2)n1`, the outcome was inactive.

Regarding `COc1ccc(C2c3ccc4ccccc4c3Oc3ncn(CCO)c(=N)c32)cc1` (stereo not given), the call was inactive.

Turning to `COc1cc(/C=C/C(=O)c2ccc(NS(=O)(=O)c3ccc(C)cc3)cc2)cc(OC)c1O`, the call was inactive.

Regarding `Nc1nonc1-n1nnc(C(=O)N/N=C/c2ccccc2Cl)c1CSc1ccccc1`, the call was inactive.

Turning to `COc1ccc(N2CCN(c3oc(-c4ccc(OC)c(OC)c4)nc3C#N)CC2)cc1`, the compound was classed as inactive.

As for `O=[N+]([O-])c1nn(-c2ccccc2)n(O)c1=NC1CCN(Cc2ccccc2)CC1`, the call was inactive.

On to `CCN1CCN(c2ncc(C(=O)Nc3cc(Cl)c(OC)cc3OC)c3ccccc23)CC1`, for which the outcome was inactive.

Turning to `O=C(NC1CCCC1)C(c1ccncc1)N(Cc1ccccc1)C(=O)c1ccc(-c2ccccc2)[nH]1` (stereo not given), the compound was classed as inactive.

As for `CCN(CC)CCCC(C)NC(=O)c1c(NC(=O)c2ccccc2)sc2c1CCCC2` (stereo not given), the compound was called inactive.

On to `O=C(CCCN1C(=O)/C(=C\c2ccccc2)SC1=S)Nc1ccc(O)cc1`, for which the compound was called inactive.

As for `COc1ccc(/C=C2\SC(=S)N(CCC(=O)NCCc3ccc(O)cc3)C2=O)cc1`, the outcome was inactive.

`Cn1cc([N+](=O)[O-])c(C(=O)Nc2ccn(C34CC5CC(CC(C5)C3)C4)n2)n1`: the compound was called inactive.

On to `CN(C)CCCN(C(=O)c1ccc2c(c1)OCCO2)c1nc2ccc(Cl)cc2s1`, for which the call was inactive.

With `Cc1ccc(S(=O)(=O)N2CCCC2C(=O)Oc2ccccc2)cc1` (stereo not given), the result was inactive.

Take `C/C(N)=C(/C#N)C(=O)COC(=O)c1cc(-c2ccc(Br)cc2)nc2ccccc12`: the compound was classed as inactive.

For the compound `COc1c(O)ccc2c1CN1CCc3cc4c(cc3C1C2)OCO4` (stereo not given), the call was inactive.

For `COc1ccc(CCNC(=O)COc2ccc(S(=O)(=O)NCC(C)C)cc2Cl)cc1OC`, the outcome was inactive.

Consider `CCc1ccc2nc(N(CCCN(C)C)C(=O)c3ccc(S(=O)(=O)N4CCCc5ccccc54)cc3)sc2c1`, for which the outcome was inactive.

Regarding `COc1cc(CNC(C)(C)CO)cc(Br)c1OCc1ccc(Cl)cc1`, the compound was classed as inactive.

On to `COc1ccc(-c2csc(NC3OC(=O)c4ccccc43)n2)cc1` (stereo not given), for which the outcome was inactive.

`CN1CCN(c2ccc(NC(=O)c3ccc(-c4cccc([N+](=O)[O-])c4)o3)cc2)CC1`: the compound was called inactive.

In the case of `COc1cc(C(CCN2CCCC(C)C2)c2c(OC)cc(OC)c3c(-c4ccccc4)cc(=O)oc23)cc(OC)c1OC` (stereo not given), the call was inactive.

Turning to `Cc1ccc(Nc2nc(N)c([N+](=O)[O-])c(N3CCCC(C)C3)n2)cc1C` (stereo not given), the result was inactive.

Take `O=[N+]([O-])c1cncc([N+](=O)[O-])c1Nc1cccc(O)c1`: the outcome was inactive.

Regarding `O=C(NCCCn1ccnc1)c1cc2nc(-c3ccc(Br)cc3)cc(C(F)(F)F)n2n1`, the compound was called inactive.

In the case of `Nc1nonc1-n1nnc(C(=O)N/N=C/c2ccc(OCc3ccccc3)cc2)c1CNc1ccccc1`, the result was inactive.

For the compound `CC1CCCC(C)N1CCCNC(=O)c1cc2c(s1)-c1ccccc1OC2` (stereo not given), the compound was called inactive.

In the case of `Cc1c(NC(=O)COC(=O)c2cc(-c3ccc(-c4ccccc4)cc3)nc3ccccc23)c(=O)n(-c2ccccc2)n1C`, the result was inactive.

For the compound `CCOc1cc(/C=N/N=C(\N)c2nonc2N)cc(Br)c1OCc1cccc2ccccc12`, the call was inactive.

For `CN1CCN(c2nc(Nc3cccc(C(F)(F)F)c3)nc(N3CCOCC3)n2)CC1`, the call was inactive.

Turning to `CN(C)CCCN(C(=O)c1ccc(S(=O)(=O)N2CCCc3ccccc32)cc1)c1nc2ccc(F)cc2s1`, the outcome was inactive.

For the compound `C/C(=N\OC(=O)c1ccc(F)cc1)c1nccs1`, the result was inactive.

For `O=C(CCN1C(=O)/C(=C/c2ccccc2F)SC1=S)NCCc1ccc(O)cc1`, the call was inactive.

Regarding `COc1cc(CNC(C)(C)C)cc(Br)c1OCc1cccs1`, the call was inactive.
